Measurements published in the supplement of paper PMC8728848.
Only a selection was taken, and the strongest signals are over-represented in it overall.

How the values were obtained:
Assay in all cases: glycan array binding signal (z-score within array); higher = stronger binding
Conditions in all cases: glycan notation: IUPAC condensed, linker removed
[1] = molecular target: Fuc(a1-2)Gal(b1-3)GlcNAc(b1-2)Man(a1-3)[Fuc(a1-2)Gal(b1-3)GlcNAc(b1-2)Man(a1-6)]Man(b1-4)GlcNAc(b1-4)GlcNAc
Summary of the method: (§1)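 From the Consortium for Functional Glycomics database, 3228 arrays were curated, keeping only those whose protein sequence was available. Binding is given as a within-array Z-score averaged across arrays sharing a protein sequence and across linkers. Negative Z-scores can be read as non-binding.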

[2] = molecular target: Fuc(a1-2)Gal(b1-3)GlcNAc(b1-2)Man(a1-3)[Fuc(a1-2)Gal(b1-3)GlcNAc(b1-2)Man(a1-6)]Man(b1-4)GlcNAc(b1-4)[Fuc(a1-6)]GlcNAc
Summary of the method: as §1

[3] = molecular target: Fuc(a1-2)Gal(b1-4)Fuc(a1-3)]GlcNAc(b1-2)Man(a1-3)[Fuc(a1-2)Gal(b1-4)[Fuc(a1-3)]GlcNAc(b1-2)Man(a1-6)]Man(b1-4)GlcNAc(b1-4)GlcNAc
Summary of the method: as §1

Fuc(a1-2)Gal(b1-4)Glc = molecular target: Fuc(a1-2)Gal(b1-4)Glc
Summary of the method: as §1

[4] = molecular target: Fuc(a1-2)Gal(b1-4)GlcNAc(b1-2)Man(a1-3)[Fuc(a1-2)Gal(b1-4)GlcNAc(b1-2)Man(a1-6)]Man(b1-4)GlcNAc(b1-4)[Fuc(a1-6)]GlcNAc
Summary of the method: as §1

[5] = molecular target: Fuc(a1-2)[Gal(a1-3)]Gal(b1-3)GlcNAc(b1-3)GalNAc
Summary of the method: as §1

[6] = molecular target: Fuc(a1-2)[Gal(a1-3)]Gal(b1-4)GlcNAc(b1-2)Man(a1-3)[Fuc(a1-2)[Gal(a1-3)]Gal(b1-4)GlcNAc(b1-2)Man(a1-6)]Man(b1-4)GlcNAc(b1-4)[Fuc(a1-6)]GlcNAc
Summary of the method: as §1

[7] = molecular target: Fuc(a1-2)[Gal(a1-3)]Gal(b1-4)GlcNAc(b1-3)[Fuc(a1-2)[Gal(a1-3)]Gal(b1-4)GlcNAc(b1-6)]GalNAc
Summary of the method: as §1

[8] = molecular target: Fuc(a1-2)[GalNAc(a1-3)]Gal(b1-4)GlcNAc(b1-3)Gal(b1-4)GlcNAc
Summary of the method: as §1

[9] = molecular target: Fuc(a1-2)[GalNAc(a1-3)]Gal(b1-4)GlcNAc(b1-3)[Fuc(a1-2)[GalNAc(a1-3)]Gal(b1-4)GlcNAc(b1-6)]GalNAc
Summary of the method: as §1

[10] = molecular target: Fuc(a1-2)[GalNAc(a1-3)]Gal(b1-4)GlcNAc(b1-6)GalNAc
Summary of the method: as §1

[11] = molecular target: Fuc(a1-2)[GalNAc(a1-3)]Gal(b1-4)[Fuc(a1-3)]GlcNAc
Summary of the method: as §1

[12] = molecular target: Fuc(a1-3)[Gal(b1-4)]GlcNAc
Summary of the method: as §1

[13] = molecular target: Fuc(a1-3)[Gal3S(b1-4)]GlcNAc6S
Summary of the method: as §1

Gal(a1-3)Gal(b1-3)GlcNAc = molecular target: Gal(a1-3)Gal(b1-3)GlcNAc
Summary of the method: as §1

[14] = molecular target: Gal(a1-3)Gal(b1-3)GlcNAc(b1-2)Man(a1-3)[Gal(a1-3)Gal(b1-3)GlcNAc(b1-2)Man(a1-6)]Man(b1-4)GlcNAc(b1-4)GlcNAc
Summary of the method: as §1

[15] = molecular target: Gal(a1-3)Gal(b1-4)GlcNAc(b1-3)GalNAc
Summary of the method: as §1

Gal(a1-3)GalNAc = molecular target: Gal(a1-3)GalNAc
Summary of the method: as §1

[16] = molecular target: Gal(a1-4)Gal(b1-3)GlcNAc(b1-2)Man(a1-3)[Gal(a1-4)Gal(b1-3)GlcNAc(b1-2)Man(a1-6)]Man(b1-4)GlcNAc(b1-4)GlcNAc
Summary of the method: as §1

[17] = molecular target: Gal(b1-3)GlcNAc(b1-2)Man(a1-3)[GlcNAc(b1-4)][Gal(b1-3)GlcNAc(b1-2)Man(a1-6)]Man(b1-4)GlcNAc(b1-4)GlcNAc
Summary of the method: as §1

[18] = molecular target: Gal(b1-3)GlcNAc(b1-3)Gal(b1-4)GlcNAc(b1-2)Man(a1-3)[Gal(b1-3)GlcNAc(b1-3)Gal(b1-4)GlcNAc(b1-2)Man(a1-6)]Man(b1-4)GlcNAc(b1-4)GlcNAc
Summary of the method: as §1

[19] = molecular target: Gal(b1-4)GlcNAc(b1-2)Man(a1-3)[GlcNAc(b1-4)][Gal(b1-4)GlcNAc(b1-2)Man(a1-6)]Man(b1-4)GlcNAc(b1-4)GlcNAc
Summary of the method: as §1

[20] = molecular target: Gal(b1-4)GlcNAc(b1-2)[Gal(b1-4)GlcNAc(b1-6)]Man(a1-6)[Gal(b1-4)GlcNAc(b1-2)Man(a1-3)]Man(b1-4)GlcNAc(b1-4)GlcNAc
Summary of the method: as §1

[21] = molecular target: Gal(b1-4)GlcNAc(b1-3)Gal(b1-4)GlcNAc
Summary of the method: as §1

Gal6S(b1-4)GlcNAc = molecular target: Gal6S(b1-4)GlcNAc
Summary of the method: as §1

GlcNAc(b1-3)Gal = molecular target: GlcNAc(b1-3)Gal
Summary of the method: as §1

GlcNAc(b1-4)GlcNAc = molecular target: GlcNAc(b1-4)GlcNAc
Summary of the method: as §1

[22] = molecular target: GlcNAc6S(b1-3)Gal(b1-4)GlcNAc
Summary of the method: as §1

[23] = molecular target: Neu5Ac(a2-3)Gal(b1-3)GalNAc
Summary of the method: as §1

[24] = molecular target: Neu5Ac(a2-3)Gal(b1-3)GalNAc(b1-3)Gal(a1-4)Gal(b1-4)Glc
Summary of the method: as §1

[25] = molecular target: Neu5Ac(a2-3)Gal(b1-3)GlcNAc(b1-2)Man(a1-3)[GlcNAc(b1-4)][Neu5Ac(a2-3)Gal(b1-3)GlcNAc(b1-2)Man(a1-6)]Man(b1-4)GlcNAc(b1-4)GlcNAc
Summary of the method: as §1

[26] = molecular target: Neu5Ac(a2-3)Gal(b1-3)[Fuc(a1-4)]GlcNAc
Summary of the method: as §1

Neu5Ac(a2-3)Gal(b1-4)Glc = molecular target: Neu5Ac(a2-3)Gal(b1-4)Glc
Summary of the method: as §1

[27] = molecular target: Neu5Ac(a2-3)Gal6S(b1-4)GlcNAc
Summary of the method: as §1

[28] = molecular target: Neu5Ac(a2-3)Gal6S(b1-4)[Fuc(a1-3)]GlcNAc
Summary of the method: as §1

[29] = molecular target: Neu5Ac(a2-3)[Neu5Ac(a2-6)]GalNAc
Summary of the method: as §1

[30] = molecular target: Neu5Ac(a2-6)Gal(b1-4)GlcNAc(b1-2)Man(a1-3)[GlcNAc(b1-4)][Neu5Ac(a2-6)Gal(b1-4)GlcNAc(b1-2)Man(a1-6)]Man(b1-4)GlcNAc(b1-4)GlcNAc
Summary of the method: as §1

[31] = molecular target: Neu5Ac(a2-6)Gal(b1-4)GlcNAc(b1-2)Man(a1-6)[Gal(b1-4)GlcNAc(b1-2)Man(a1-3)]Man(b1-4)GlcNAc(b1-4)GlcNAc
Summary of the method: as §1

[32] = molecular target: Neu5Ac(b2-6)Gal(b1-4)GlcNAc
Summary of the method: as §1

B1: LgFlo1 (Saccharomyces pastorianus), B3IUA8 (protein)
chain: SGSTQACLPVGSRKNGMNVNFYKYSLQDSTTYSDPQYMAYKYSDTKKLGSVSGQTHLSIYYGPNTAFWNTASWSSDLFGFYTTPTNVTVEMTGYFLPPQTGSYTFKFATVDDSAILSVGGSIAFECCAQEQPPITSTDFTINGIKPWDAATPTDIKGSTYMYAGYYYPIKIVYSNAKALARLPVSVVLPDGTEVNDDFEGYVYSFDDDLSQSNCTIPDPSKHTTS
glycan array binding signal (z-score) [1]: 2.1 | glycan array binding signal (z-score) [2]: 3.52 | glycan array binding signal (z-score) [3]: 4.98 | glycan array binding signal (z-score) (Fuc(a1-2)Gal(b1-4)Glc): -0.137 | glycan array binding signal (z-score) [4]: 0.313 | glycan array binding signal (z-score) [5]: 11.9 | glycan array binding signal (z-score) [6]: 11.9 | glycan array binding signal (z-score) [7]: 2.44 | glycan array binding signal (z-score) [8]: -0.328 | glycan array binding signal (z-score) [9]: 1.81 | glycan array binding signal (z-score) [10]: -0.114 | glycan array binding signal (z-score) [11]: 0.711 | glycan array binding signal (z-score) [12]: 0.072 | glycan array binding signal (z-score) [13]: 0.042 | glycan array binding signal (z-score) (Gal(a1-3)Gal(b1-3)GlcNAc): 2.47 | glycan array binding signal (z-score) [14]: 0.576 | glycan array binding signal (z-score) [15]: -0.146 | glycan array binding signal (z-score) (Gal(a1-3)GalNAc): -0.152 | glycan array binding signal (z-score) [16]: 1.89 | glycan array binding signal (z-score) [17]: 0.784 | glycan array binding signal (z-score) [18]: -0.078 | glycan array binding signal (z-score) [19]: -0.121 | glycan array binding signal (z-score) [20]: 0.549 | glycan array binding signal (z-score) [21]: -0.291 | glycan array binding signal (z-score) (Gal6S(b1-4)GlcNAc): -0.114 | glycan array binding signal (z-score) (GlcNAc(b1-3)Gal): -0.087 | glycan array binding signal (z-score) (GlcNAc(b1-4)GlcNAc): -0.042 | glycan array binding signal (z-score) [22]: -0.317 | glycan array binding signal (z-score) [23]: 5.83 | glycan array binding signal (z-score) [24]: -0.329 | glycan array binding signal (z-score) [25]: -0.135 | glycan array binding signal (z-score) [26]: -0.245 | glycan array binding signal (z-score) (Neu5Ac(a2-3)Gal(b1-4)Glc): 1.97 | glycan array binding signal (z-score) [27]: -0.229 | glycan array binding signal (z-score) [28]: -0.151 | glycan array binding signal (z-score) [29]: -0.356 | glycan array binding signal (z-score) [30]: -0.203 | glycan array binding signal (z-score) [31]: -0.38 | glycan array binding signal (z-score) [32]: -0.214
